Source: PubChem BioAssay (EPA / NIEHS)
Records with an inconclusive call do not appear. Calls of active or inactive are those of the source. The calls were made as follows: active = hit-call score of the fitted dose curve at least 0.9, where 1 is the maximum; inconclusive = response in the unintended direction; inactive = score below 0.9.

What was measured:
[1] = biological target: Retinoic acid receptor alpha (Homo sapiens) (UniProt P10276); assay: ATG_RARa_TRANS: Attagene TRANS-FACTORIAL HepG2 Assay for human Retinoic Acid Receptor alpha (RARa) (AID 2283005)
Procedure, shortened: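 HepG2 cells transiently transfected with multiple reporter units expressing chimeric RARα-GAL4 fusion, with GAL4-UAS-driven reporters. After 24 h compound exposure, reporter mRNA induction quantified by RT-PCR and capillary electrophoresis with fluorescent labeling; gain-of-signal fitted relative to DMSO control.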

[2] = biological target: Nuclear receptor subfamily 1 group I member 2 (Homo sapiens) (UniProt O75469); assay: ATG_PXR_TRANS: Attagene TRANS-FACTORIAL HepG2 Assay for human Pregnane X Receptor (PXR) (AID 2283008)
Sequence of Nuclear receptor subfamily 1 group I member 2 (Homo sapiens) (O75469 whole entry, looked up, the tested form may be a part): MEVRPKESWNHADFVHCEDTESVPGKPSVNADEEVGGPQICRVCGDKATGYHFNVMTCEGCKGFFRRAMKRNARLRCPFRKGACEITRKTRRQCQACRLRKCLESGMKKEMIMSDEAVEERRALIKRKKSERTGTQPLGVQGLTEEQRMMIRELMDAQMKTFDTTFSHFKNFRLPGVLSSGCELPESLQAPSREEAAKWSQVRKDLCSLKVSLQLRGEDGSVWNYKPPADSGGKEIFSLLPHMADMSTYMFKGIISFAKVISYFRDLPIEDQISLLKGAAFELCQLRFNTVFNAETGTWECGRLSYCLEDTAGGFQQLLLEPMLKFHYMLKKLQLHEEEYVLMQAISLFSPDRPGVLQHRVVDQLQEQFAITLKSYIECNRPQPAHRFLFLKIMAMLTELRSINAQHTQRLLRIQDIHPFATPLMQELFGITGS
Procedure, shortened: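 Fluorescence intensity of FAM-labelled, HpaI-digested reporter amplicons, separated by capillary electrophoresis, quantifies induction. HepG2 cells with PXR-Gal4 trans-reporter system were exposed 24 h; DMSO defines baseline.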

[3] = biological target: human Retinoic Acid Receptor gamma (RARg), RARG (gene 5916) (UniProt P13631); assay: ATG_RARg_TRANS: Attagene TRANS-FACTORIAL HepG2 Assay for human Retinoic Acid Receptor gamma (RARg) (AID 2283009)
Sequence of human Retinoic Acid Receptor gamma (RARg), RARG (gene 5916) (P13631 whole entry, looked up, the tested form may be a part): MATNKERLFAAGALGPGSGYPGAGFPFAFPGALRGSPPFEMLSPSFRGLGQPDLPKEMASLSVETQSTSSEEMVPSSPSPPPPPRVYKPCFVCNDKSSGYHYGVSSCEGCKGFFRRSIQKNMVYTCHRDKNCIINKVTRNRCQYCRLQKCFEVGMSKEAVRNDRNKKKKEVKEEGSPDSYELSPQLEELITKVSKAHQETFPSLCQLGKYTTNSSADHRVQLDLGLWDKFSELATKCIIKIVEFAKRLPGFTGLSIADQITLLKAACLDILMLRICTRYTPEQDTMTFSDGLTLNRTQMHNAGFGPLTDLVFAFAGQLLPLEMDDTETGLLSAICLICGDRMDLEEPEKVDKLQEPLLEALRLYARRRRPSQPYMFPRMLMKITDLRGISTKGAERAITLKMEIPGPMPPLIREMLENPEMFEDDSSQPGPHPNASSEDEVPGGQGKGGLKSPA
Procedure, shortened: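 HepG2, RARg-GAL4 TRANS system, 24 h exposure; reporter mRNA by RT-PCR + CE fluorescence; increase over DMSO.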

[4] = biological target: human RAR-related Orphan Receptor gamma (RORg), RORC (gene 6097) (UniProt P51449); assay: ATG_RORg_TRANS: Attagene TRANS-FACTORIAL HepG2 Assay for human RAR-related Orphan Receptor gamma (RORg) (AID 2283011)
Sequence of human RAR-related Orphan Receptor gamma (RORg), RORC (gene 6097) (P51449 whole entry, looked up, the tested form may be a part): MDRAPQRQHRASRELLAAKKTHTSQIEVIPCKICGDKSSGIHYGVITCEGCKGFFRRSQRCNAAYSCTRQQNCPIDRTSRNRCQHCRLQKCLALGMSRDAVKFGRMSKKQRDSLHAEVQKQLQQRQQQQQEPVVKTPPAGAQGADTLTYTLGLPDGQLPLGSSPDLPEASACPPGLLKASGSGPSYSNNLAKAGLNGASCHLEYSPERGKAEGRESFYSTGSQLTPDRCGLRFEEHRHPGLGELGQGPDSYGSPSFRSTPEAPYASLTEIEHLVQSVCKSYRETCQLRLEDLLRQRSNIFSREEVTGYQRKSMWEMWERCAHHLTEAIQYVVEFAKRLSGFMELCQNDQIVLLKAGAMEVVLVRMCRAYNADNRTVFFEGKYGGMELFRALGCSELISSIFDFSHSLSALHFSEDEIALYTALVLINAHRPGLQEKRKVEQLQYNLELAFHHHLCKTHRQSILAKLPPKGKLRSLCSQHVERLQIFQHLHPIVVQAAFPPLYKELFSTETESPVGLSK
Procedure, shortened: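 Chimeric RORg-Gal4 transactivation in transfected HepG2; 24 h exposure; RT-PCR/capillary electrophoresis readout of reporter mRNA, DMSO baseline.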

[5] = biological target: human Peroxisome Proliferator-activated Receptor delta (PPARd), PPARD (gene 5467) (UniProt Q03181); assay: ATG_PPARd_TRANS: Attagene TRANS-FACTORIAL HepG2 Assay for human Peroxisome Proliferator-activated Receptor delta (PPARd) (AID 2283002)
Sequence of human Peroxisome Proliferator-activated Receptor delta (PPARd), PPARD (gene 5467) (Q03181 whole entry, looked up, the tested form may be a part): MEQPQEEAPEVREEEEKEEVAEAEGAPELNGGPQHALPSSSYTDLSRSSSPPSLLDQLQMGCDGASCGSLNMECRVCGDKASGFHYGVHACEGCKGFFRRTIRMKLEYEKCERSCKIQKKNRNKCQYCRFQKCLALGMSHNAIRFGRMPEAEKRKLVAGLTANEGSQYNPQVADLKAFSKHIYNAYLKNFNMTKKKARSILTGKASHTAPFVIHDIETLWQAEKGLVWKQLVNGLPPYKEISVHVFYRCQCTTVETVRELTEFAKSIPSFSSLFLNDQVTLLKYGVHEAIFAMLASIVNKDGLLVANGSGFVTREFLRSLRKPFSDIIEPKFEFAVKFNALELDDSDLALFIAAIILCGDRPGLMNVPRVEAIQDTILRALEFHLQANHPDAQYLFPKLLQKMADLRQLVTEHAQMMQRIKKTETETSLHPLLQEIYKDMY
Procedure, shortened: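 Measured quantity: GAL4-UAS reporter transcript induction in HepG2 after 24 h chemical dosing, with NR-Gal4 chimeras supplied by transient transfection. Detection by RT-PCR and capillary electrophoresis; upward fit against DMSO.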

[6] = biological target: human Retinoic Acid Receptor beta (RARb), RARB (gene 5915) (UniProt P10826); assay: ATG_RARb_TRANS: Attagene TRANS-FACTORIAL HepG2 Assay for human Retinoic Acid Receptor beta (AID 2283004)
Sequence of human Retinoic Acid Receptor beta (RARb), RARB (gene 5915) (P10826 whole entry, looked up, the tested form may be a part): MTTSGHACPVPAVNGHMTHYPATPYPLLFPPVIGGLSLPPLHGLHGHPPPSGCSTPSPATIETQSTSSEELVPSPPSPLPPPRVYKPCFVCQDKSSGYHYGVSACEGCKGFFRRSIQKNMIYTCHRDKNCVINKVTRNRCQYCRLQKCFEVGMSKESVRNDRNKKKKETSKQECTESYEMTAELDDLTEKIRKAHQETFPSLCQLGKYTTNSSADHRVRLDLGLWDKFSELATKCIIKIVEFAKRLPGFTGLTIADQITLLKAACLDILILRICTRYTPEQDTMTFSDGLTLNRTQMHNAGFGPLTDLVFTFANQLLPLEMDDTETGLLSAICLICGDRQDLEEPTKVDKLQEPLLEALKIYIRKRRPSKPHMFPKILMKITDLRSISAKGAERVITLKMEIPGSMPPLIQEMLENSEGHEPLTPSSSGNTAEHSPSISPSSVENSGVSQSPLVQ
Procedure, shortened: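 Fluorescent capillary-electrophoresis detection of GAL4-UAS reporter mRNA defines the endpoint, with induction over DMSO-treated wells scored as activity. Transiently transfected human hepatoma HepG2 cells expressing exogenous NR–Gal4 proteins are exposed to test chemicals for 24 h.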

[7] = biological target: Peroxisome proliferator-activated receptor gamma (Homo sapiens) (UniProt P37231); assay: ATG_PPARg_TRANS: Attagene TRANS-FACTORIAL HepG2 Assay for human Peroxisome Proliferator-activated Receptor-gamma (PPARg) (AID 2283007)
Procedure, shortened: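 HepG2 cells transiently transfected with multiplexed GAL4-UAS reporter units and exogenous chimeric NR-Gal4 proteins; reporter mRNA quantified after 24 h compound exposure by RT-PCR, fluorescent labelling, HpaI digestion and capillary electrophoresis; gain-of-signal fitted versus DMSO baseline.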

[8] = biological target: human RAR-related Orphan Receptor beta (RORb), RORB (gene 6096) (UniProt Q92753); assay: ATG_RORb_TRANS: Attagene TRANS-FACTORIAL HepG2 Assay for human RAR-related Orphan Receptor beta (RORb) (AID 2283010)
Sequence of human RAR-related Orphan Receptor beta (RORb), RORB (gene 6096) (Q92753 whole entry, looked up, the tested form may be a part): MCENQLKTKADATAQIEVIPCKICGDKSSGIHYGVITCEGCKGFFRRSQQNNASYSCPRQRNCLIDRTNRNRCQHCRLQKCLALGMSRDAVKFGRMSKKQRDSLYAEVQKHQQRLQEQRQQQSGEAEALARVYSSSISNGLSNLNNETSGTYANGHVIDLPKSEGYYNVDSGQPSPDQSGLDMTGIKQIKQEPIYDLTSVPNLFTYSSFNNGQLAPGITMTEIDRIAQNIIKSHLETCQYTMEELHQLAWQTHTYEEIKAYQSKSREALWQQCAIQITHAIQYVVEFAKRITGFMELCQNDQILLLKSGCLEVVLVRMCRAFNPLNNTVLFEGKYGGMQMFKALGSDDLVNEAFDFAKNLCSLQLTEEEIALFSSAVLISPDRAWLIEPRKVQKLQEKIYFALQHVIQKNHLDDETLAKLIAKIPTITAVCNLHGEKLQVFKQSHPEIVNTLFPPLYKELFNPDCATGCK
Procedure, shortened: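 In this TRANS-format test, human HepG2 cells express chimeric NR-Gal4 fusion proteins driving GAL4-UAS reporters. After 24 h dosing, reporter transcripts are measured by fluorescent RT-PCR/capillary electrophoresis, with DMSO as negative control.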

[9] = biological target: Retinoic acid receptor RXR-alpha (Homo sapiens) (UniProt P19793); assay: ATG_RXRa_TRANS: Attagene TRANS-FACTORIAL HepG2 Assay for human Retinoid X Receptor alpha (RXRa) (AID 2283012)
Sequence of Retinoic acid receptor RXR-alpha (Homo sapiens) (P19793 whole entry, looked up, the tested form may be a part): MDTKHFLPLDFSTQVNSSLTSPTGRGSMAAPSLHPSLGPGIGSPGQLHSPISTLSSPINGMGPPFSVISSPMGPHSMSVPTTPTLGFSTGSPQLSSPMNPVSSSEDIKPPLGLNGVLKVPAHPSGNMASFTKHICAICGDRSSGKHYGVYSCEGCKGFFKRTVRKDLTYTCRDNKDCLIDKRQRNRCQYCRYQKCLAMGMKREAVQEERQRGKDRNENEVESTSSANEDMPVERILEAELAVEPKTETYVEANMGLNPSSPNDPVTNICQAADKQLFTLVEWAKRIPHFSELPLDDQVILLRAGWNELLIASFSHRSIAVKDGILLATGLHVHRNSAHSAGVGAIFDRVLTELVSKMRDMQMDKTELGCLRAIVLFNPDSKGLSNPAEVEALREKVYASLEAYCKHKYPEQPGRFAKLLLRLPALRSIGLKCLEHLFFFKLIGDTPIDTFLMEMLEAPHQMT
Procedure, shortened: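 Cells (HepG2) carried transiently transfected GAL4-responsive reporter units. Following a 24 h chemical incubation, reporter mRNA induction was read via RT-PCR fragment analysis; DMSO served as negative control and baseline.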

[10] = biological target: human Thyroid Receptor alpha (THRa1), THRA (gene 7067) (UniProt P10827); assay: ATG_THRa1_TRANS: Attagene TRANS-FACTORIAL HepG2 Assay for human Thyroid Receptor alpha (THRa1) (AID 2283014)
Sequence of human Thyroid Receptor alpha (THRa1), THRA (gene 7067) (P10827 whole entry, looked up, the tested form may be a part): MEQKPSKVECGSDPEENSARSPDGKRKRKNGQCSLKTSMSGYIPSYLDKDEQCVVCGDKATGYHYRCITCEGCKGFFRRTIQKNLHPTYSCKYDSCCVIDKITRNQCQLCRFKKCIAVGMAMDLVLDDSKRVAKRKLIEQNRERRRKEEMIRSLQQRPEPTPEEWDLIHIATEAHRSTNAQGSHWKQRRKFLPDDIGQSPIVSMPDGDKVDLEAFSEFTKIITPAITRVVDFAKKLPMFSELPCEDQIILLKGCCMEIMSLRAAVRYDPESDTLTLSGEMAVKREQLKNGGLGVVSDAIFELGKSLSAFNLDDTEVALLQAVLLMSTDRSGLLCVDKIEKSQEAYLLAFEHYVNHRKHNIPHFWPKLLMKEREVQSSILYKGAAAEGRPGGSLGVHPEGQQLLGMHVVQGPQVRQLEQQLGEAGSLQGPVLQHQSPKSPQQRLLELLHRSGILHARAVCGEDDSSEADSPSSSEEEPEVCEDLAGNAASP
Procedure, shortened: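 Measured here is mRNA from a GAL4-UAS reporter in transfected HepG2 cells carrying a Gal4-fused receptor, 24 h post-dose. DMSO served as negative control and baseline.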

[11] = biological target: human Retinoid X Receptor beta (RXRb), RXRB (gene 6257) (UniProt P28702); assay: ATG_RXRb_TRANS: Attagene TRANS-FACTORIAL HepG2 Assay for human Retinoid X Receptor beta (RXRb) (AID 2283013)
Sequence of human Retinoid X Receptor beta (RXRb), RXRB (gene 6257) (P28702 whole entry, looked up): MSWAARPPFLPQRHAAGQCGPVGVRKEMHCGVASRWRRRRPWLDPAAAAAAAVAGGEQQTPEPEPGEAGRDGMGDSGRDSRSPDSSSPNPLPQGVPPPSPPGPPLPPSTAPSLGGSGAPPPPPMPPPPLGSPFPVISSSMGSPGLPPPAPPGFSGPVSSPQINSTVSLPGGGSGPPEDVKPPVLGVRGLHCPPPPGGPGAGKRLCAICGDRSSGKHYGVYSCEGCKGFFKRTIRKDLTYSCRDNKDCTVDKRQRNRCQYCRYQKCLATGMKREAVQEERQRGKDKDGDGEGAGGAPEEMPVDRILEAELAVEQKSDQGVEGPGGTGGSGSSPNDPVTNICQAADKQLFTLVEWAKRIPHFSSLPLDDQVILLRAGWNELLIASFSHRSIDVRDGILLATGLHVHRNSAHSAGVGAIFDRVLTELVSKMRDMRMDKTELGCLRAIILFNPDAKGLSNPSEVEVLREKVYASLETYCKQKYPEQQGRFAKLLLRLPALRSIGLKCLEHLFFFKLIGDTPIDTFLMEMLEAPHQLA
Procedure, shortened: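 Multiplexed TRANS reporter assay in HepG2; 24 h dosing; reporter mRNA by RT-PCR/CE fluorescence; gain-of-signal relative to DMSO.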

[12] = biological target: human Peroxisome Proliferator-activated Receptor alpha (PPARa), PPARA (gene 5465) (UniProt Q07869); assay: ATG_PPARa_TRANS: Attagene TRANS-FACTORIAL HepG2 Assay for human Peroxisome Proliferator-activated Receptor alpha (PPARa) (AID 2283001)
Sequence of human Peroxisome Proliferator-activated Receptor alpha (PPARa), PPARA (gene 5465) (Q07869 whole entry, looked up, the tested form may be a part): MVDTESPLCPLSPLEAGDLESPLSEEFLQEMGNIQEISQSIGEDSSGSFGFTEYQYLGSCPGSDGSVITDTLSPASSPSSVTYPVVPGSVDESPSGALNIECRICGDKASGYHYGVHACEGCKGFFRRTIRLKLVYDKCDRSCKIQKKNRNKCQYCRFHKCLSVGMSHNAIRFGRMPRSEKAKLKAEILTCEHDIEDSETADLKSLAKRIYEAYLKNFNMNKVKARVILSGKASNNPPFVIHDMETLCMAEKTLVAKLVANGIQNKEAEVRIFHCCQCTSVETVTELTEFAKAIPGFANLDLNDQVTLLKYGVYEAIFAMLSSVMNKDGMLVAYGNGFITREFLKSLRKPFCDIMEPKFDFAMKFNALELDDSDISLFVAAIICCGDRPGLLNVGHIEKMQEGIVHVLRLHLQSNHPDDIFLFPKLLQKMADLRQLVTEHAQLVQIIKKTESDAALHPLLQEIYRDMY
Procedure, shortened: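 HepG2 cells transiently transfected with multiplexed GAL4-UAS reporter units and chimeric NR-Gal4 constructs were dosed for 24 h. Reporter mRNA was measured by RT-PCR with fluorescent labelling and capillary electrophoresis; gain of signal fitted against DMSO.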

Measured: AC50

CC(=O)CCC(C)C
inactive: [1] | [2] | [3] | [4]

OCC1CCCO1 (stereo unspecified)
inactive: [5] | [6] | [2] | [3]

CCCCC(CC)COC(=O)c1ccc(N(C)C)cc1 (stereo unspecified)
active: [7] 30.3 µM | [2] 27.2 µM
inactive: [5] | [8] | [9] | [10]

CCOC(=O)C1CC(=O)C(=C(O)C2CC2)C(=O)C1 (stereo unspecified)
inactive: [5] | [7] | [2] | [8]

OCCC(O)CO (stereo unspecified)
inactive: [3] | [9] | [10]

Nc1c(Br)cc([N+](=O)[O-])cc1Br
active: [2] 26.8 µM
inactive: [5] | [7] | [3] | [8] | [4] | [9] | [10]

O=S(=O)(O)c1ccc(Cl)cc1
inactive: [5] | [7] | [8] | [9]

CCc1cc(Cc2cc(CC)c(N)c(CC)c2)cc(CC)c1N
inactive: [5] | [3] | [8] | [9]
active: [7] 0.886 µM | [2] 1.08 µM

CO[Si](CCCOCC1CO1)(OC)OC (stereo unspecified)
inactive: [5] | [4] | [9] | [11]

OCCCCl
inactive: [5] | [6] | [1] | [2] | [9] | [10]

Cc1ccc(O)cn1
inactive: [5] | [7] | [2] | [4] | [9]

CCOCN(C(=O)CS(=O)(=O)O)c1c(C)cccc1CC
inactive: [6] | [7] | [2] | [3] | [8] | [4] | [10]

CN(C)C(C)(C)CO
inactive: [5] | [2] | [4] | [9] | [10]

COC(=O)c1ccc(C=O)cc1
inactive: [12] | [7] | [8] | [4]

OCCCc1cccnc1
inactive: [5] | [1] | [7] | [2] | [3] | [4] | [10]

Brc1ccccn1
inactive: [6] | [7] | [2] | [8] | [4] | [9] | [10]

CCC(C)CO (stereo unspecified)
inactive: [12] | [7] | [2] | [3] | [8] | [9] | [10]

CCOCOCC
inactive: [5] | [6] | [1] | [7] | [3] | [9] | [10]

O=c1[nH]cccc1O
inactive: [6] | [1] | [7] | [3] | [8] | [4] | [10]

CC(C)OC=O
inactive: [12] | [7] | [2] | [8] | [9] | [11]

O=C(c1ccccc1)c1ccc(Cl)cc1
inactive: [5] | [9] | [10]
active: [7] 51.6 µM | [2] 37.1 µM

CC(C)C(=O)OCc1ccccc1
inactive: [12] | [8] | [9]

CCCC(=O)OCC(COC(=O)CCC)OC(=O)CCC
inactive: [4] | [9]

Cc1cccc(C)n1
inactive: [6] | [7] | [2] | [4] | [10]

COCCOCCC[Si](C)(O[Si](C)(C)C)O[Si](C)(C)C
active: [2] 1.47 µM
inactive: [5] | [6] | [7] | [3] | [4] | [9] | [10]

CCN=c1cc2oc3cc(NCC)c(C)cc3c(-c3ccccc3C(=O)OCC)c-2cc1C
inactive: [5] | [6] | [7] | [2] | [4] | [9] | [11] | [10]

CCCCCCCCCc1ccc(OCCO)cc1
active: [2] 0.732 µM
inactive: [5] | [7] | [3] | [9] | [11] | [10]

CC(C)=CCCC(C)O (stereo unspecified)
inactive: [7] | [11]
